The whole screen tested about 40,000 compounds, of which about 1,400 (3.5%) were called active.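 The calls were made as follows: active = any of four per-well response measures lying three or more SD from its plate-wide compound average, in either direction; inactive = the rest, inconclusive results apart.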 The full list was thinned out, with actives kept by preference.

For the experiment, the target named is Voltage-dependent calcium channel gamma-2 subunit (Mus musculus) + Glutamate receptor 2 (Rattus norvegicus) (UniProt O88602+P19491). Nature of the experiment: modulators of GluA2-stargazin AMPA receptor complexes, primary screen, cell-based, membrane potential dye (AID 1259245). Particulars: HEK293 GluA2+stargazin, membrane potential dye (FDSS), glutamate EC50, at 30 µM, hits were called plate by plate, in both directions; compound max-min signal: compound-alone response (agonism); glutamate slope, % of max: measured here: glutamate response slope, % max.
Voltage-dependent calcium channel gamma-2 subunit (Mus musculus) + Glutamate receptor 2 (Rattus norvegicus), sequence (O88602 whole entry, looked up): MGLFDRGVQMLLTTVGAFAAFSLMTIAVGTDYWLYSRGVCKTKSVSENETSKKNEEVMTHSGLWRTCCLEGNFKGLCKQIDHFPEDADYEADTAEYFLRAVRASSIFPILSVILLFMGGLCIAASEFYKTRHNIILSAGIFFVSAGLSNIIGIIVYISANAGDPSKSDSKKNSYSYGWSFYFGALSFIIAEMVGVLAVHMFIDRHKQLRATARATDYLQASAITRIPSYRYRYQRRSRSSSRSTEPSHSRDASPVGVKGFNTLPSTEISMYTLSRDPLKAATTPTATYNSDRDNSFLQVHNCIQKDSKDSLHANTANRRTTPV
Voltage-dependent calcium channel gamma-2 subunit (Mus musculus) + Glutamate receptor 2 (Rattus norvegicus), sequence (P19491 whole entry, looked up): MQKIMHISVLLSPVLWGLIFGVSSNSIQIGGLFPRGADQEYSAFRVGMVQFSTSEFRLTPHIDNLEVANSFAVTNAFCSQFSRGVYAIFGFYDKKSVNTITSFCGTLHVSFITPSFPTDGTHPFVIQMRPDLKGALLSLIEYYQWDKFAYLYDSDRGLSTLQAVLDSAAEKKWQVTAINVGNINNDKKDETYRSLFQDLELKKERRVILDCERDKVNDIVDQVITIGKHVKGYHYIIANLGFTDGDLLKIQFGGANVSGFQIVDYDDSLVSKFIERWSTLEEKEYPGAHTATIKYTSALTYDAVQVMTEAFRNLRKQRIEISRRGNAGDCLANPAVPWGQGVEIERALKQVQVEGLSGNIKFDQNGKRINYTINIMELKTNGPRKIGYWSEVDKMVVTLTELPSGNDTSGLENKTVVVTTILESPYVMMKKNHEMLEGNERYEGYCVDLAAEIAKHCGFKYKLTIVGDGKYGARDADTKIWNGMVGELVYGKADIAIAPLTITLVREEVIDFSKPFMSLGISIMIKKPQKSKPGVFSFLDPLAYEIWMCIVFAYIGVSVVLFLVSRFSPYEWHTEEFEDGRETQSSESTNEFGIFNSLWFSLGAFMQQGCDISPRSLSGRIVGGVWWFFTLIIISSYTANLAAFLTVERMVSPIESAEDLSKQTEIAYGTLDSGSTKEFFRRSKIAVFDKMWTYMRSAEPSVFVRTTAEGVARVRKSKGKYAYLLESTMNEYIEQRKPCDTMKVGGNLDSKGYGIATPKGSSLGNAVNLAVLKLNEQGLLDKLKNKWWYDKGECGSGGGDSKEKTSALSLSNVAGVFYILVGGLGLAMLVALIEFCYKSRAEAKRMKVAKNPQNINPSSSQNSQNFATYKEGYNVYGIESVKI
Turning to `O=C(Nc1ccc2c(c1)OCO2)c1ccc(S(=O)(=O)N2CCCCCC2)cc1`, the compound max-min signal was determined as 0.123; the glutamate response, % of max is 36.1% (inactive); the glutamate slope, % of max was 60.4%.
In the case of `CCOc1ccccc1NC(=O)CSc1cc(N2CCC(C(=O)NC3CC3)CC2)ncn1`, the compound max-min signal was found to be 0.107; the glutamate response, % of max was 24% (inactive); the glutamate slope, % of max was determined as 50.5%.
Consider `CCCNC(=O)Cn1c(=O)c2c(N3CCN(C(=O)c4ccco4)CC3)c(C)cnc2n(C)c1=O`, for which the compound max-min signal is 0.127; the glutamate response, % of max is 48.2% (inactive); the glutamate slope, % of max worked out at 70%.
For `CN(C)S(=O)(=O)c1ccc(C(=O)Nc2ccc3c(c2)N(C(=O)c2ccco2)CC3)cc1`, the compound max-min signal stood at 0.176; the glutamate response, % of max is 45.9% (inactive); the glutamate slope, % of max turned out to be 62.8%.
In the same order, the values of `O=C(NCC1CCN(Cc2ccsc2)CC1)C(=O)Nc1ccon1` are 0.08, 38.4% (inactive) and 57.1%.
On to `CN1CCc2c(sc(NC(=O)c3ccc(Br)cc3)c2-c2nc3ccccc3s2)C1`, for which the compound max-min signal was 0.139; the glutamate response, % of max is 53.9% (inactive); the glutamate slope, % of max amounted to 74%.
On to `COc1ccc(NC(=O)C(=O)Nc2cc([N+](=O)[O-])ccc2C)cc1OC`, for which the compound max-min signal stood at 0.325; the glutamate response, % of max was 62.6% (active); the glutamate slope, % of max was 80.6%.
Regarding `COc1ccccc1CCNC(=O)C(=O)Nc1cc([N+](=O)[O-])ccc1C`, the compound max-min signal was found to be 0.125; the glutamate response, % of max was 47.7% (inactive); the glutamate slope, % of max worked out at 62.3%.
For the compound `COc1ccc(C)cc1S(=O)(=O)Nc1cc(Cl)ccc1O`, the compound max-min signal was 0.201; the glutamate response, % of max was 17.5% (active); the glutamate slope, % of max turned out to be 33.4%.
Taken in the same sequence, the figures for `CCOc1ccc(-c2ccc(=O)n(CCCC(=O)Nc3cc(Cl)ccc3OC)n2)cc1` were 0.0223, 14.7% (inactive) and 28.2%.
Turning to `Cc1cc(C)c(NC(=O)CN2CCN(c3nccn3-c3ccccc3F)CC2)c(C)c1`, the compound max-min signal was determined as 0.0429; the glutamate response, % of max was 8.38% (inactive); the glutamate slope, % of max stood at 22.6%.
For the compound `COc1ccc(CNC(=O)C(=O)NCC2CCN(Cc3cccs3)CC2)cc1`, the compound max-min signal stood at 0.0534; the glutamate response, % of max was 41.2% (inactive); the glutamate slope, % of max stood at 57.3%.
Turning to `CCOc1ccc(-c2cc(=O)n(CCCC(=O)Nc3cc(C)ns3)cn2)cc1`, the compound max-min signal stood at 0.074; the glutamate response, % of max is -0.752% (active); the glutamate slope, % of max was 5.34%.
With `Cc1cccc(Nc2ccc(N3CCN(S(=O)(=O)c4cccs4)CC3)nn2)n1`, the compound max-min signal turned out to be 0.445; the glutamate response, % of max is 13.5% (active); the glutamate slope, % of max is 21.9%.
Regarding `COc1ccc(SCCC(=O)N2CCN(c3nc4ccc(F)cc4s3)CC2)cc1`, the compound max-min signal was 0.0995; the glutamate response, % of max was 50.5% (inactive); the glutamate slope, % of max was 60.6%.
`O=C(c1ccc(Cl)s1)N1CCC(c2ccsc2)CC1`: the compound max-min signal was 0.0754; the glutamate response, % of max was 43.8% (inactive); the glutamate slope, % of max worked out at 57%.
`c1nc(N2CCN(Cc3ccc4c(c3)OCO4)CC2)c2c3c(sc2n1)CCCC3`: the compound max-min signal turned out to be 0.0914; the glutamate response, % of max is 49% (inactive); the glutamate slope, % of max is 68.7%.
For `COc1cc(C)c(C)cc1S(=O)(=O)NCC(O)c1ccc(C(F)(F)F)cc1` (stereo unspecified), the compound max-min signal came out at 0.216; the glutamate response, % of max is 20.5% (active); the glutamate slope, % of max was 36%.
On to `O=C(NCCCN1CCCC1=O)C(=O)Nc1c2c(nn1-c1cccc(Cl)c1)CSC2`, for which the compound max-min signal came to 0.0244; the glutamate response, % of max is 21.6% (inactive); the glutamate slope, % of max stood at 47%.
With `COc1ccc(S(=O)(=O)NCC(c2ccsc2)N2CCCCCC2)cc1F` (stereo unspecified), the compound max-min signal stood at 0.168; the glutamate response, % of max is 17.6% (active); the glutamate slope, % of max was 30.2%.
Taken in the same sequence, the figures for `COc1ccc(S(=O)(=O)NCC(c2cccn2C)N2CCOCC2)cc1OC` (stereo unspecified) were 0.0786, 34.5% (inactive) and 60.4%.
In the same order, the values of `COc1cccc(-c2noc(C3CCN(S(=O)(=O)c4ccc(C)cc4)CC3)n2)c1OC` are 0.0999, 28.5% (inactive) and 52.6%.
As to `CCOc1ccc(S(=O)(=O)NCc2ccc3c(c2)OCO3)cc1OCC`, the compound max-min signal was 0.0924; the glutamate response, % of max is 30.4% (inactive); the glutamate slope, % of max came out at 55.6%.
Taken in the same sequence, the figures for `O=C(Nc1cc(-c2ccco2)nn1-c1nc(-c2ccccc2)cc(=O)[nH]1)c1ccco1` were 0.115, 35.5% (inactive) and 53.1%.
In the case of `CCOc1ccc2nc(N(Cc3ccncc3)C(=O)/C=C/c3cccs3)sc2c1`, the compound max-min signal amounted to 0.107; the glutamate response, % of max is 21.1% (inactive); the glutamate slope, % of max was 47.3%.
Take `O=S(=O)(c1ccccc1)N1CCN(Cc2nnnn2-c2ccc(F)cc2)CC1`: the compound max-min signal turned out to be 0.0497; the glutamate response, % of max is 29.1% (inactive); the glutamate slope, % of max came to 63.3%.
With `COC(=O)c1ccsc1NC(=O)CC1Sc2ccccc2NC1=O` (stereo unspecified), the compound max-min signal was determined as 0.0707; the glutamate response, % of max was 30.1% (inactive); the glutamate slope, % of max stood at 49.8%.
As for `CC(O)(CNC(=O)/C=C/c1ccccc1)c1ccccc1` (stereo unspecified), the compound max-min signal was found to be 0.0976; the glutamate response, % of max was 44.2% (inactive); the glutamate slope, % of max stood at 61.2%.
As for `O=C(CCCS(=O)(=O)c1ccc(F)cc1)Nc1cccc2c1C(=O)NC2=O`, the compound max-min signal was determined as 0.0985; the glutamate response, % of max was 41.1% (inactive); the glutamate slope, % of max was 66.5%.
With `COc1ccc(C)cc1S(=O)(=O)NCC1CCN(C2CCCC2)CC1`, the compound max-min signal was found to be 0.046; the glutamate response, % of max is 35.2% (inactive); the glutamate slope, % of max worked out at 60.4%.
Regarding `COc1ccc(C(=O)N2CCc3cc(S(=O)(=O)NC4CCCC4)ccc32)cc1`, the compound max-min signal stood at 0.109; the glutamate response, % of max is 49% (inactive); the glutamate slope, % of max was determined as 67.4%.
As for `CC(C)Sc1ccc(C(=O)Nc2nc(-c3ccccn3)cs2)cc1`, the compound max-min signal was determined as 0.135; the glutamate response, % of max was -1.73% (active); the glutamate slope, % of max was found to be 2.45%.
In the case of `Cc1cc([N+](=O)[O-])ccc1NC(=O)C(=O)NCc1ccncc1`, the compound max-min signal amounted to 0.158; the glutamate response, % of max is 47.7% (inactive); the glutamate slope, % of max is 65.6%.
Regarding `O=C(CCCc1ccccc1)N1CCN(c2ccc3nnc(-c4ccco4)n3n2)CC1`, the compound max-min signal was 0.203; the glutamate response, % of max is 48.1% (inactive); the glutamate slope, % of max came to 68.2%.
`Cc1nc2ccccc2c(=O)n1-c1cccc(NC(=O)CCC2CCCCC2)c1`: the compound max-min signal was found to be 0.0678; the glutamate response, % of max is 11% (inactive); the glutamate slope, % of max was 28.2%.
Consider `CC(=O)c1ccc(C(=O)Nc2sc3c(c2-c2nc4ccccc4s2)CCN(C)C3)cc1`, for which the compound max-min signal is 0.226; the glutamate response, % of max is 65.6% (active); the glutamate slope, % of max was found to be 85%.
With `COCCCNc1nc2c(c(=O)n(C)c(=O)n2C)n1CC(O)COc1ccc(C)c(C)c1` (stereo unspecified), the compound max-min signal was determined as 0.0698; the glutamate response, % of max was 46.2% (inactive); the glutamate slope, % of max turned out to be 75.7%.
For `O=C(CCc1ccccc1)NCC1CCN(Cc2ccsc2)CC1`, the compound max-min signal stood at 0.0535; the glutamate response, % of max was 10.8% (active); the glutamate slope, % of max worked out at 27.6%.
Take `Cc1cnc2c(c1NCCc1ccc(S(N)(=O)=O)cc1)c(=O)n(C)c(=O)n2C`: the compound max-min signal came to 0.167; the glutamate response, % of max was 32.2% (active); the glutamate slope, % of max worked out at 50%.
For the compound `O=C(NCCn1ncc2c(N3CCOCC3)ncnc21)c1ccc2c(c1)OCO2`, the compound max-min signal turned out to be 0.0657; the glutamate response, % of max was 28.9% (inactive); the glutamate slope, % of max was 49.6%.
Taken in the same sequence, the figures for `CC(C)c1ccc(NC(=O)C(=O)NCCN2CCN(c3ccc(Cl)cc3)CC2)cc1` were 0.121, 29.8% (inactive) and 55.1%.
For `O=C(Nc1cccs1)N1CCC(c2nnc(-c3ccc(F)cc3)o2)CC1`, the compound max-min signal was determined as 0.0749; the glutamate response, % of max is 44.9% (inactive); the glutamate slope, % of max was determined as 64.6%.
For `Cc1ccc2nc(NC(=O)c3ccno3)sc2c1`, the compound max-min signal is 0.16; the glutamate response, % of max was 53% (inactive); the glutamate slope, % of max worked out at 62.5%.
For `Cc1ccc(NC(=O)c2ccc(S(=O)(=O)N3CCCC3)cc2)c(C(=O)c2ccccc2)c1`, the compound max-min signal turned out to be 0.117; the glutamate response, % of max was 44% (inactive); the glutamate slope, % of max stood at 65.3%.
Consider `Cc1cc(S(=O)(=O)NCCn2nc(-c3ccc(F)cc3)ccc2=O)ccc1F`, for which the compound max-min signal was 0.0676; the glutamate response, % of max was 28.5% (inactive); the glutamate slope, % of max came to 55.6%.
Taken in the same sequence, the figures for `COc1ccc(-c2ccc(N3CCN(C(=O)c4ccc(=O)[nH]n4)CC3)nn2)cc1` were 0.0223, 13.3% (inactive) and 24.1%.
`Cc1ccc(N2CCN(C(=O)COc3nccc(C)n3)CC2)nn1`: the compound max-min signal came to 0.0842; the glutamate response, % of max was 38.9% (inactive); the glutamate slope, % of max worked out at 61.3%.
